A selection: hits, their analogues and other compounds. The true share with any hit is near 4%.
Peg3 prom inh-1: Peg3 promoter activity inhibition; AID 588405; 1.7% of 360,000 active; HeLa PEG-Prom luciferase reporter, luminescence, overnight; inhibition, % at 20 µM;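 active means inhibition of at least 50% at 20 µM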
KKLEB cytotox: counter-screen for CF NF-kB inhibitors: cytotoxicity | activity change (cytotoxicity), % at 5 µM | KKLEB CF airway cells viability, ATPlite luminescence, overnight; stronger effect = lower value; cells stimulated with P. aeruginosa culture filtrate | 0.36% of 360,000 active;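 active means corrected activity change at or below -50% at 5 µM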
HIF-2a block: HIF-2a inhibition; AID 624352; inhibition, % at 18.8 µM; 0.72% of 360,000 active; 786-0 RCC cells HIF-2a reporter, luciferase luminescence, overnight;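 active means inhibition of the luminescence signal of 40% or more relative to plate controls, in a single-dose primary screen at 18.75 µM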
CF NFkB block: cystic fibrosis NF-kB activation inhibition; KKLEB NF-kB-GFP reporter, PAF-induced, GFP fluorescence overnight; 0.86% of 360,000 active; inhibition, % at 5 µM;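 active means at least 50% inhibition at 5 µM, scaled per plate between neutral and stimulator controls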;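 further: PAF is a Pseudomonas aeruginosa culture filtrate used as stimulus; plate controls were PAF-stimulated DMSO wells for no effect and unstimulated DMSO wells for full effect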
TROY signal inh: inhibitors of TROY-dependent NF-kB signaling. 0.98% of 360,000 active. inhibition, % at 10 µM. Q293 LMP1-TROYcd NF-kB luciferase reporter, 4 h;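 active means compounds whose plate-normalised and pattern-corrected inhibition of the luciferase reporter signal at the single screening dose is 50% or more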
TWEAK-Fn14 inh: blocks TWEAK-Fn14 interaction in a reporter cell assay; inhibition, % at 10 µM; TWEAK-stimulated Fn14 reporter cells, luciferase luminescence, 8 h; 2% of 360,000 active; in the data active means inhibition above about 50%
Peg3 prom inh-2: Peg3 promoter inhibition confirmation; shares compounds with Peg3 prom inh-1; HeLa PEG-Prom luciferase reporter, luminescence, overnight; inhibition, % at 20 µM; 84% of 1,300 active;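 active means at 20 µM dose, 40% or more inhibition averaged across four replicates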
The depositor's hits bear a star; nt = no result given.

SMILES	Peg3 prom inh-1	KKLEB cytotox	HIF-2a block	CF NFkB block	TROY signal inh	TWEAK-Fn14 inh	Peg3 prom inh-2
NNC(=O)c1cccc(COc2ccccc2Br)c1	-259	8	-69	-1	-58	-16	nt
Oc1ccc(C23CCCC2C2(CCCC2)c2ccc(O)cc2O3)c(O)c1 (stereo not given)	51*	1	24	19	43	24	44*
COc1ccc(-c2cc(C(F)(F)F)nc(N3CCN(Cc4ccccc4)CC3)n2)cc1OC	5	-8	16	4	7	7	nt
COC(=O)c1sccc1NC(=O)c1cccc(OC)c1	12	-3	-14	-1	-5	11	nt
CCN(C[C@H]1N[C@@](CC)(C(=O)OC)[C@H]2C(=O)N(C)C(=O)[C@@H]12)C(=O)c1ccccc1	-3	4	-4	12	6	6	nt
C=C(C)Cn1c(SCC(=O)N/N=C/c2c(O)ccc3ccccc23)nc2ccccc2c1=O	61*	-18	19	12	25	28	64*
CCOc1ccccc1NC(=O)C(=O)CC(=O)c1ccc(OC)cc1	12	7	13	13	-16	-11	nt
CCCCCNC(=O)Cn1c(=O)c2c(ncn2CC(C)C)n(Cc2ccccc2)c1=O	22	7	12	1	2	50*	nt
C[C@@H](NCCCn1cnc2c(OCc3ccccc3)ncnc21)c1cccc2ccccc12	92*	-19	-23	17	-3	-10	86*
CCOC(=O)c1cc2c(=O)n3ccccc3nc2n(CCOC)c1=NC(=O)c1c(-c2c(F)cccc2Cl)noc1C	53*	-8	30	-30	4	15	30
Cc1cc(NC(=O)C(C)C)ncc1NC(=O)c1cccc(F)c1	-3	-3	1	1	2	-9	nt
CCOC(=O)C1(Cc2cccc(OC)c2)CCCN(CCO)C1 (stereo not given)	10	-11	5	2	-6	22	nt
CNC(=O)C[C@H]1C(=O)N(c2ccc(OC)cc2)C[C@@H]1C	-10	4	2	-2	-18	-1	nt
Cc1cc2ccccc2n2c(SCC(=O)Nc3ccc(S(=O)(=O)N4CCCCC4)cc3)nnc12	11	-7	5	-9	5	0	nt
COc1cc(/C=C/c2ccc3cccc(O)c3n2)ccc1O	103*	1	-296	-40	-58	-25	57*
CCC(C)NS(=O)(=O)c1ccc(NC(=O)C2CCN(C(=O)c3ccco3)CC2)cc1 (stereo not given)	10	4	3	-11	19	16	nt
Cn1c(=O)n(C)c2cc(NC(=O)c3ccc(F)cc3)ccc21	-19	-7	-25	18	3	-1	nt
COc1ccc(NC(=O)c2cc3c(CO)cnc(C)c3oc2=Nc2cccc(C)c2)c(OC)c1	89*	-1	4	8	-8	-42	25
CC(C)(C)S(=O)N1Cc2cc(C(=O)O)nc(-c3cccc(-c4cc5ccccc5o4)c3)c2[C@H]1CCO (stereo not given in full)	-21	-8	-11	-11	-16	-15	nt
O=C(N/N=C/c1ccccc1Cl)c1n[nH]c2c1CCCC2	78*	-21	-17	15	74*	97*	16
Cc1ccc(-c2nn(-c3ccccc3)cc2CSC(=N)N)cc1	101*	-6	-26	-8	-36	31	41*
C=CCN1c2ccccc2C(=O)CS1(=O)=O	7	-2	14	-8	2	9	nt
O=C(CN1C(=O)CCC1=O)Nc1nc(-c2ccccn2)cs1	5	-5	10	-30	1	12	nt
Cc1cccc(CN2C(=O)[C@H]3Cc4c([nH]c5ccccc45)C(C)(C)N3C2=O)c1	60*	-1	24	-11	12	48	49*
FC(F)Sc1ccc(NC(=S)NC2CCCCC2)cc1	-158	1	-248	7	6	-25	nt
SMILES	Peg3 prom inh-1	KKLEB cytotox	HIF-2a block	CF NFkB block	TROY signal inh	TWEAK-Fn14 inh	Peg3 prom inh-2
COc1ccc(NS(=O)(=O)c2cc3c(cc2C)N(C(C)=O)CCO3)cc1OC	7	11	9	2	8	27	nt
CCCN1CCC(Oc2cccc(C(=O)NCCc3ccccc3)c2)CC1	-29	-10	-14	-15	-20	5	nt
O=c1c2ccccc2sc2nc(CCl)nn12	104*	-11	31	7	-7	-1	93*
N=c1n(CC(=O)c2ccc([N+](=O)[O-])cc2)c2ccccc2n1Cc1ccc(Cl)cc1	109*	-36	10	7	3	2	97*
Cc1ccc(F)cc1-c1cc2nc(NCCCN(C)C)n(C)c(=O)c2s1	70*	17	-6	3	4	-6	48*
NC(=O)CC(NC(=O)Cc1cccc2ccccc12)c1ccc(NC2CCCCC2)c([N+](=O)[O-])c1 (stereo not given)	78*	-22	-11	11	-6	-20	14
O=C1C(Cl)=C(Nc2ccccc2)C(=O)c2ccccc21	102*	-83*	97*	93*	70*	44	98*
CNc1ccc(Cl)cc1S(=O)(=O)c1ccccc1[N+](=O)[O-]	2	-7	2	22	37	23	nt
Cc1cc(C(=O)COC(=O)c2cccc(S(=O)(=O)N(C)C)c2)c(C)n1CC1CCCO1 (stereo not given)	-301	-9	-164	3	6	-14	nt
CN(C)c1ccc(-c2nc3ccccn3c2/N=C/c2ccc(Br)cc2)cc1	54*	-9	36	-8	22	65*	41*
O=S(=O)(c1ccccc1)N1CCN(c2cccc(Cl)c2)CC1	3	14	-1	-14	-10	-2	nt
Cc1cccc(-n2c(C)nc3cc(C(=O)N4CCOCC4)ccc32)c1	-49	-6	-21	-13	-16	-16	nt
Cc1ccc(S(=O)(=O)N2[C@@H](c3ccc(C(C)(C)C)cc3)C(C(=O)O)=CC[C@H]2c2ccc(Cl)c(Cl)c2)cc1	1	9	-6	32	8	38	nt
NC(=O)CC(NC(=O)Cc1cccc2ccccc12)c1ccc(NCCOc2ccccc2)c([N+](=O)[O-])c1 (stereo not given)	54*	-19	11	-15	12	-25	27
CNCC[C@H](Oc1cccc2ccccc12)c1cccs1	90*	-14	-3	47	5	-24	92*
COc1cccc(/C=N/NC(=O)CC2C(=O)NN=C2C)c1OC (stereo not given)	-9	-1	11	15	-27	10	nt
O=c1c2ccccc2nc2ccc(NCc3ccco3)nn12	-197	-2	-24	-8	-10	19	nt
COc1ccc(/C=C/C(=O)c2ccc3c4c(cccc24)CC3)cc1OC	69*	-27	-41	28	-7	52*	84*
